The record followed here is PubChem BioAssay (NCATS).

The test system of test [1] is Zika virus NS2B-NS3 protease (unlinked complex). The test can be described thus: Primary screen GU Rhodamine qHTS for Zika virus inhibitors: Unlinked NS2B-NS3 protease assay (AID 1347159). Note: nearly all actives have a fitted effect of over 60% in size. The method, boiled down: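 Noncovalent NS2B hydrophilic domain/NS3 protease complex (25 nM final) in 10 mM Tris-HCl pH 8.0, 0.01% Tween 20, preincubated 15 min with compounds (up to 114 microM), then 1.5 microM Rhodamine110 substrate. Fluorescence change over 15 min fitted to 4-parameter Hill.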
(Quantitative high-throughput screening tests each substance at several concentrations.)

Test [2] concerns Zika virus NS2B-NS3 protease (linked construct). Nature of the test: Primary screen NINDS Rhodamine qHTS for Zika virus inhibitors (AID 1347160). Note: nearly all actives have a fitted effect of over 55% in size. A digest of the protocol:
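Purified NS2B-NS3 protease with the NS2B hydrophilic domain joined by a flexible linker (25 nM) in 10 mM Tris-HCl pH 8.0, 0.01% Tween 20, preincubated 15 min at RT with compound; Rhodamine110 peptide substrate 1.5 µM; fluorescence change over 15 min; 4-parameter Hill fit.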

Inconclusive results are not listed. Values without a mark were called inactive. Active and inactive are the calls of the source. Calls come from the whole dose curve; as a rule, active = well fitted inhibition curve with a large enough effect; inconclusive = small, poorly fitted or top-dose-only effect; inactive = no such curve, though single readings can be large or run the other way.
% is set by controls: 0 for no effect and ±100 for the full control effect; potency is the fitted concentration of half-maximal effect.

With `NC[C@@](O)(c1ccc(Cl)cc1)c1ccc(-c2cn[nH]c2)cc1`, the Potency entry in test [1] and in test [2] was “inactive” each time.

As to `CC1OC(OCC2OC(OC3CCC4(C)C(CCC5(C)C4CC=C4C6CC(C)(C)CCC6(C(=O)OC6OC(CO)C(O)C(O)C6O)CCC45C)C3(C)CO)C(O)C(O)C2O)C(O)C(O)C1O` (stereo not drawn), the Potency entry in test [1] and in test [2] was “inactive” in each case.

As to `C#CCN(Cc1cc2c(=O)n(C)c(CN3CCN(C)CC3)nc2cc1Cl)c1ccc(C(=O)NCc2cccnc2)cc1`, the Potency result in test [1] and in test [2] was “inactive” throughout.

Consider `CC(C)CC(=O)O[C@@H]1OC=C(CO[C@@H]2O[C@H](CO)[C@@H](O)[C@H](O)[C@H]2O)[C@H]2[C@@H]3O[C@H]3[C@@](O)(CO)[C@@H]12`, for which the Potency entry in test [1] and in test [2] was “inactive” in each case.

For `CC1C(=O)OCC2=CCN3CCC(OC(=O)C(C)(O)C1(C)O)C23` (stereo not drawn), the Potency entry in test [1] and in test [2] was “inactive” throughout.

As to `CN(c1ccccc1CNc1nc(Nc2ccc3c(c2)CC(=O)N3)ncc1C(F)(F)F)S(C)(=O)=O`, the Potency entry in test [1] and in test [2] was “inactive” in each case.

For the compound `O=C(O)c1cn(C2CC2)c2cc(N3C[C@@H]4C[C@H]3CN4)c(F)cc2c1=O`, the Potency entry in test [1] and in test [2] was “inactive” throughout.

Take `COC(=O)N[C@H](C(=O)N1[C@@H]2CC[C@@H](C2)[C@H]1c1nc2ccc(-c3ccc4c(c3)C(F)(F)c3cc(-c5cnc([C@@H]6CCC7(CC7)N6C(=O)[C@@H](NC(=O)OC)C(C)C)[nH]5)ccc3-4)cc2[nH]1)C(C)C`: the Potency entry in test [1] and in test [2] was “inactive” throughout.

As to `Cc1nc([C@](C)(O)CO)sc1-c1cnc(N)c(O[C@H](C)c2cc(F)ccc2-n2nccn2)c1`, the Potency entry in test [1] and in test [2] was “inactive” in each case.

Regarding `C[C@@H]1O[C@@H](O[C@H]2[C@H](O)[C@@H](O)[C@H](OC[C@H]3O[C@@H](OC(=O)[C@]45CCC(C)(C)C[C@H]4C4=CCC6[C@@]7(C)CC[C@H](O[C@@H]8OC[C@H](O)[C@H](O[C@@H]9O[C@H](CO)[C@@H](O)[C@H](O)[C@H]9O)[C@H]8O)[C@@](C)(CO)C7CC[C@@]6(C)[C@]4(C)CC5)[C@H](O)[C@@H](O)[C@@H]3O)O[C@@H]2CO)[C@H](O)[C@H](O)[C@H]1O` (stereo partly drawn), the activity change, negative = inhibition in test [1] is 4.91% [at 19.1 µM]; in test [2], 3.05% [at 10.7 µM].

`O=C(O)Cc1cn(C2OCC(O)C(O)C2O[C@@H]2O[C@H](CO)[C@@H](O)[C@H](O)[C@H]2O)c2ccccc12` (stereo partly drawn): the Potency result in test [1] and in test [2] was “inactive” each time.

For `CO[C@H]1/C=C\O[C@@]2(C)Oc3c(C)c(O)c4c(O)c(c5c(nc6cc(C)ccn65)c4c3C2=O)NC(=O)/C(C)=C\C=C/[C@H](C)[C@H](O)[C@@H](C)[C@@H](O)[C@@H](C)[C@H](OC(C)=O)[C@@H]1C`, the Potency entry in test [1] and in test [2] was “inactive” in each case.

Turning to `CC(C)N(CCCCOCC(=O)NS(C)(=O)=O)c1cnc(-c2ccccc2)c(-c2ccccc2)n1`, the Potency in test [1] is 7.94 µM (active); in test [2], 28.2 µM (active).

For the compound `CNC(=O)c1ccccc1Nc1nc(Nc2ccc3c(c2OC)CCC[C@@H](N2CCN(CCO)CC2)C3)ncc1Cl`, the Potency result in test [1] and in test [2] was “inactive” each time.

As for `CC(=O)N1CCc2ccc(O)c(OC3OC(COC4OCC(O)(CO)C4O)C(O)C(O)C3O)c2C1Cc1ccc(O)cc1` (stereo not drawn), the Potency entry in test [1] and in test [2] was “inactive” in each case.

For `C[C@]12C[C@@H](O)[C@@H]3C[C@@]1(O[C@@H]1O[C@H](CO)[C@@H](O)[C@H](O)[C@H]1O)[C@]3(COC(=O)c1ccccc1)C(=O)O2`, the Potency result in test [1] and in test [2] was “inactive” in each case.

With `C=C1CCC2C(C(C)(C)O)CCC2(C)CC(O)C(=C)CCC1O` (stereo not drawn), the Potency result in test [1] and in test [2] was “inactive” throughout.

As for `CC(CO)C1CCC2(C)CC3C(CO)CC(O)C3C(C)(O)C/C=C/12` (stereo not drawn), the Potency entry in test [1] and in test [2] was “inactive” in each case.

On to `CCN1CCN(Cc2ccc(Nc3ncc(F)c(-c4cc(F)c5nc(C)n(C(C)C)c5c4)n3)nc2)CC1`, for which the Potency result in test [1] and in test [2] was “inactive” throughout.

For `CC1(C)CC(NC(=O)C(=O)Nc2ccc(Br)cc2)CC(C)(C)N1`, the Potency result in test [1] and in test [2] was “inactive” in each case.

For `O=C1CSc2ccccc2N1Cc1cccc(C(F)(F)F)c1`, the Potency entry in test [1] and in test [2] was “inactive” each time.

On to `COc1cc(O)cc(/C=C/c2ccc(O[C@@H]3O[C@H](CO)[C@@H](O)[C@H](O)[C@H]3O)cc2)c1`, for which the Potency entry in test [1] and in test [2] was “inactive” in each case.

Turning to `CN1C2CCC1CC(OC(=O)[C@H](CO)c1ccccc1)C2` (stereo partly drawn), the Potency entry in test [1] and in test [2] was “inactive” each time.

For `C=C1C(=O)O[C@@H]2/C=C(\C)C(=O)/C=C/[C@](C)(O)C[C@@H](OC(=O)C(C)C)[C@@H]12`, the Potency result in test [1] and in test [2] was “inactive” in each case.

In the case of `Cc1cc(O)cc(O[C@@H]2O[C@H](CO)[C@@H](O)[C@H](O)[C@H]2O)c1`, the Potency entry in test [1] and in test [2] was “inactive” in each case.

Turning to `CC(C)c1cc(C(=O)N2CC[C@H](NC(=O)C3CC3)C2)n[nH]1`, the Potency entry in test [1] and in test [2] was “inactive” in each case.

Consider `Cc1ccc(C(=O)N(CCCN)C(c2nc3cc(Cl)ccc3c(=O)n2Cc2ccccc2)C(C)C)cc1` (stereo not drawn), for which the Potency result in test [1] and in test [2] was “inactive” each time.

With `C=C[C@]1(C)C[C@H](O)[C@@H]2[C@H](OC(=O)[C@@H]2C)C1/C(C)=C/O[C@@H]1O[C@H](CO)[C@@H](O)[C@H](O)[C@H]1O` (stereo partly drawn), the Potency entry in test [1] and in test [2] was “inactive” throughout.

Regarding `COc1cc(/C=C/C=O)cc(OC)c1O[C@@H]1O[C@H](CO)[C@@H](O)[C@H](O)[C@H]1O`, the Potency result in test [1] and in test [2] was “inactive” throughout.
